{
  "source": "ChEMBL document CHEMBL1961873",
  "about": "“Compounds: GSK PKIS; Assays: Nanosyn kinase panel” (2012);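 note: values are mean inhibition of MuSK from the GSK PKIS kinase screening panel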",
  "data": [
    {"molecular_target": "T1, Muscle, skeletal receptor tyrosine-protein kinase (Homo sapiens) (UniProt O15146)", "T1 sequence (whole entry)": "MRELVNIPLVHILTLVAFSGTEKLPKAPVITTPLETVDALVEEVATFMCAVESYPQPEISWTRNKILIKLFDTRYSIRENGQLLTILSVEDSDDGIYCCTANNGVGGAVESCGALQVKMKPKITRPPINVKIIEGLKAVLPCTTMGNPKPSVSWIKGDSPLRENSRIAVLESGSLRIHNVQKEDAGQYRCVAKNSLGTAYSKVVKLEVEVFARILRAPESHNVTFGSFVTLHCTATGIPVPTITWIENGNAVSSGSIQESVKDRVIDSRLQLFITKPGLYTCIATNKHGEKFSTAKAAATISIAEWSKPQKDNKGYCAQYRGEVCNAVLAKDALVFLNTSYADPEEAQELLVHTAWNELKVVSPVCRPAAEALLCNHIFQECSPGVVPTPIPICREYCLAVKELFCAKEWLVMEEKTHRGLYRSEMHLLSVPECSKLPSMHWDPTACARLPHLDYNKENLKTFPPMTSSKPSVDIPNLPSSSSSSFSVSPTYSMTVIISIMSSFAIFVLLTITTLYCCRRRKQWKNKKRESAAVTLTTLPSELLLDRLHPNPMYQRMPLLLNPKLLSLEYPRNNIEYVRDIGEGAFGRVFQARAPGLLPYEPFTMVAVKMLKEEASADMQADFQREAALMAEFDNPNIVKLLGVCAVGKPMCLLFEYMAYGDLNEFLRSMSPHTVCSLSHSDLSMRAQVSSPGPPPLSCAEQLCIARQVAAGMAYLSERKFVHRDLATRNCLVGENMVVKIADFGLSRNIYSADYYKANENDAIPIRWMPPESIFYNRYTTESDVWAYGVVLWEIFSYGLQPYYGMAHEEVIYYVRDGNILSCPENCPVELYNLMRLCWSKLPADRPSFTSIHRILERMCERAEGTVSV", "conditions": "at 0.1 µM", "units": {"inhibition": "%"}, "values": [
      {"smiles": "FC(F)(F)c1cccc(-c2nn3ncccc3c2-c2ccnc(Nc3ccc4c(c3)OCCO4)n2)c1", "inhibition": 1.28},
      {"smiles": "O=C(Nc1n[nH]c2cc(-c3ccc(F)cc3)ccc12)C1CC1", "inhibition": 2.93},
      {"smiles": "CN1CCC(n2cnc(-c3ccc(F)cc3)c2-c2ccnc(N)n2)CC1", "inhibition": 0.53},
      {"smiles": "COc1ccc(-c2cc(-c3c[nH]nc3-c3ccccn3)ccn2)cc1", "inhibition": 3.4},
      {"smiles": "COc1ccc(CNC(=O)c2ccc(-c3cc(-c4nnc(C)o4)ccc3C)cc2)cc1", "inhibition": 3.25},
      {"smiles": "CCN(CC)S(=O)(=O)c1ccc(OC)c(Nc2ncc(-c3ccccc3)o2)c1", "inhibition": -2.42},
      {"smiles": "CCOc1ccc2c(-c3ccnc(Nc4cccc(C(F)(F)F)c4)n3)cnn2n1", "inhibition": 2.25},
      {"smiles": "COc1cccc(-c2c[nH]c3c(N/N=C/c4ccncc4)ncnc23)c1", "inhibition": 13.4},
      {"smiles": "COc1cccc(-n2ncc3c(N/N=C/c4ccc(F)cc4)ncnc32)c1", "inhibition": 3.89},
      {"smiles": "NS(=O)(=O)c1ccc(N/N=C2\\C(=O)Nc3ccc4ncccc4c32)cc1", "inhibition": 11.3},
      {"smiles": "Nc1nc(-c2ccc(F)cc2)c(-c2ccc3ncccc3n2)s1", "inhibition": 3.45},
      {"smiles": "CNC(=O)c1cncc(/C=C/c2ccccc2Cl)c1", "inhibition": 0.71},
      {"smiles": "COc1cc2c(cc1Nc1nc(Nc3ccsc3C(N)=O)c3cc[nH]c3n1)N(C(=O)CN(C)C)CCC2(C)C", "inhibition": 14.8},
      {"smiles": "Fc1cccc(COc2ccc(Nc3ncnc4sc(-c5ccco5)cc34)cc2Cl)c1", "inhibition": 4.4},
      {"smiles": "COc1ccc2[nH]c3c4[nH]c5ccc(OC)cc5c4c4c(c3c2c1)C(=O)NC4=O", "inhibition": 4.97},
      {"smiles": "CNC(=O)c1cc(-c2ccc(F)cc2)cc(-c2ccc(S(=O)(=O)N3CCCC3)cc2)c1N", "inhibition": 2.8},
      {"smiles": "Nc1nc(-c2cccc(Cl)c2)c(-c2ccc3ncccc3n2)s1", "inhibition": 2.01},
      {"smiles": "CCn1c(-c2nonc2N)nc2c(C#CC(C)(C)O)nc(OC[C@H](N)c3ccccc3)cc21", "inhibition": 0.54},
      {"smiles": "COc1cc(/C=N/Nc2ncnc3[nH]ncc23)ccc1O", "inhibition": 5.09},
      {"smiles": "CC(=O)Nc1cccc(C#Cc2cncnc2Nc2ccc(OCc3cccc(F)c3)c(Cl)c2)c1", "inhibition": 2.39},
      {"smiles": "N#Cc1c(NC(=O)c2ccc(F)cc2)sc2c1CCCC2", "inhibition": 1.9},
      {"smiles": "Cc1cccc(Nc2ncc(-c3ccccc3)o2)c1", "inhibition": 0.01},
      {"smiles": "O=C(O[C@H]1CN[C@H](C#Cc2cc3ncnc(Nc4ccc(Cc5ccccc5)cc4)c3s2)C1)N1CCOCC1", "inhibition": -0.21},
      {"smiles": "COC(=O)c1sc(-n2cnc3cc(OC)c(OC)cc32)cc1OCc1ccccc1C(F)(F)F", "inhibition": 15.4},
      {"smiles": "CN1CCC(n2cnc(-c3ccc(F)cc3)c2-c2ccnc(Nc3ccccc3)n2)CC1", "inhibition": 1.28},
      {"smiles": "CNC(=O)c1cccc(C#Cc2cncnc2Nc2ccc(OCc3cccc(F)c3)c(Cl)c2)c1", "inhibition": -0.28},
      {"smiles": "CS(=O)(=O)CCNCc1ccc(-c2ccc3ncnc(Nc4ccc(OCc5ccccc5)c(C(F)(F)F)c4)c3c2)o1", "inhibition": 1.44},
      {"smiles": "Nc1ncc(-c2cccc(S(N)(=O)=O)c2)c2scc(-c3ccc(F)c(Cl)c3)c12", "inhibition": 2.5},
      {"smiles": "CC(C)(CO)CNC(=O)c1ccc2c(c1)/C(=N/Nc1ccc(S(N)(=O)=O)cc1)C(=O)N2", "inhibition": 3.03},
      {"smiles": "CCCN1CCC(c2ccc(Nc3nc(Nc4cc(F)ccc4C(N)=O)c4cc[nH]c4n3)c(OC)c2)CC1", "inhibition": 4.34},
      {"smiles": "CCn1c(-c2nonc2N)nc2cnc(Oc3cccc(NC(=O)c4ccc(N(C)C)cc4)c3)cc21", "inhibition": 2.84},
      {"smiles": "Fc1ccc(-c2nn3ccccc3c2-c2ccncc2)cc1", "inhibition": 3.06},
      {"smiles": "COc1ccc(-c2oc3ncnc(N)c3c2-c2ccc(NC(=O)Nc3cc(C(F)(F)F)ccc3F)cc2)cc1", "inhibition": 96.6}
    ]}
  ]
}
